SW480 rereplic: induces DNA re-replication in SW480 colon adenocarcinoma cells. SW480 DNA re-replication, Hoechst DNA content imaging, 48 h. Potency, µM (highest dose often 46.1 µM), actives largely listed as activators. 340,000 tested, 1.8% active; note: nearly all actives have a fitted effect of over 55% in size
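Image-based DNA-content assay: after two days of treatment, nuclei were labelled with the DNA dye Hoechst and imaged, and hits were compounds raising the count of nuclei showing high fluorescence intensity.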
BCR signal inh: inhibitors of chronic active B-cell receptor signaling; ABC-DLBCL IkBa-CBG/CBR reporter, luminescence ratio, 4 h; Potency, µM (doses to about 46.1 µM), most hits filed as inhibitors; 340,000 tested, 0.05% active; active = well fitted inhibition curve with a large enough effect in the signal ratio, with a control signal flat, not every such curve was filed as active; inconclusive = small, poorly fitted or top-dose-only effect, or effect the other way, or a change in a side signal; the % refers to the signal ratio
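Compounds up to 46 uM were incubated four hours with TMD8 cells whose green CBG68 luciferase is fused to IkappaBalpha; red CBR luminescence normalised the signal, and concentration-effect curves were fitted to fusion, red and ratio data.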
DT40 TDP1 no CPT: qHTS for Inhibitors of human tyrosyl-DNA phosphodiesterase 1 (TDP1): qHTS in cells in absence of CPT; DT40 Tdp1-/- hTDP1 cells, no CPT, ATP luminescence, 48 h; Potency, µM (titrated, usually from 46.2 µM), most hits filed as inhibitors; 420,000 tested, 15% active; AID 686978, 2013; note: nearly all actives have a fitted effect of over 55% in size
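Luminescent ATP content (CellTiter-Glo) served as the growth readout. Knockout chicken DT40 cells expressing human TDP1 were exposed to compounds without camptothecin for a minimum 48 hr at 37 °C.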
DT40 TDP1 CPT: DT40-hTDP1 cell growth loss with CPT | chicken DT40 Tdp1-/-;hTDP1 cells + 20 nM CPT, ATP luminescence, 48 h | Potency, µM (highest dose often 46.2 µM), hits mostly inhibitors | 420,000 tested, 12% active; note: nearly all actives have a fitted effect of over 55% in size
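Chicken DT40 Tdp1-/- cells complemented with human TDP1, 400 cells/well, exposed to compounds plus 20 nM camptothecin for at least 48 h at 37 C; viability read as ATP content by CellTiter-Glo luminescence.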
MCF10A rereplic: induces DNA re-replication in MCF 10a normal breast cells. 350,000 tested, 2.9% active. MCF 10A DNA re-replication, Hoechst nuclear intensity, 48 h. Potency, µM (titrated, usually from 46.1 µM), most hits filed as activators. AID 624296; note: nearly all actives have a fitted effect of over 50% in size
IL1B secr inh: blocks inflammasome-driven IL-1 beta release; activity change, % at 57.5 µM; AID 743279; THP-1 LPS/ATP IL-1B secretion, AlphaLISA, 16 h; active compounds read low; 360,000 tested, 4.7% active; in the data active = activity change below about -50%; inconclusive = mostly about -30% to -49%
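Secreted IL-1B measured by AlphaLISA bead assay after 16 h compound exposure of THP-1 cells; compounds (final up to 57.5 uM) added 1 h before LPS (250 ng/mL) and ATP (1.25 mM) stimulation; lower signal means less secretion.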
Numbers stand for hits; . = inactive; ? = inconclusive; / = not tested or not shown; [ ] = dose if it differs, or a comment. Compounds with a hit are over-represented: about 19% of the library has one in this group of screens. Unless noted, calls come from the whole dose curve; as a rule, active = well fitted curve in the direction sought with a large enough effect; inconclusive = small, poorly fitted or top-dose-only effect, or another doubt; inactive = no such curve, though single readings can be large; an effect the other way counts as inactive or inconclusive.

SMILES	SW480 rereplic	BCR signal inh	DT40 TDP1 no CPT	DT40 TDP1 CPT	MCF10A rereplic	IL1B secr inh
COc1ccc(Cl)cc1NC(=O)NCCc1c(C)nn(C)c1C	/	/	16.4µM	?	/	/
COc1ccc(S(=O)(=O)NC(=O)C2(C)CCN2C(=O)C(C)(C)c2ccccc2)cc1 (centres undefined)	/	/	.	.	/	.
CCN(Cc1ccncc1)C(=O)C(CO)c1ccccc1 (centres undefined)	.	.	.	.	.	.
CN(C)CCN1CCN(C2CN(Cc3cn(Cc4cccc(C(F)(F)F)c4)nn3)S(=O)(=O)C2)CC1 (centres undefined)	/	/	.	.	/	.
O=C(Nc1cccc(N2CCC(NCc3cnn(-c4cccc(F)c4)c3)CC2)c1)c1ccncc1	/	/	?	.[9.04 µM]	/	/
COc1ccc(N2CCN(CCC(=O)c3ccc4ccccc4c3)CC2)cc1	?	.	15µM	18µM	10µM	?
Cc1ccc(S(=O)(=O)Nc2ccc3nc(C)sc3c2)c(C)c1	.	.	15µM	?	?	.
O=C(CCn1cnc(-c2ccccc2)c1-c1ccccc1)N/N=C/c1ccccc1O	9.2µM	?	4.61µM	5.17µM	4.61µM	.
CN(c1ccc([N+](=O)[O-])cc1)c1cc2c(c3c1ccn3C)C1CCC2C1 (centres undefined)	/	/	.	.	/	.
COc1ccc2c(c1)c(=O)c(S(=O)(=O)c1ccc(C)cc1)cn2Cc1ccccc1C	/	/	18µM	?	/	/
CCOC(=O)C1Nc2ccc(C(F)(F)F)cc2C2c3ccccc3CC12 (centres undefined)	.	/	16.4µM	18.4µM	?	-99.3
CC(=O)c1c(N2CCN(c3cccc(Cl)c3)CC2)nc(=S)n(-c2ccccc2)c1C	.	.	?	?	.	-102
O=C(NOCc1cscn1)Nc1ccccc1	.	/	.	.	.	.
CCc1cnc2c(c1SCCC(C)C)c(=O)n(C)c(=O)n2C	/	.	?	26µM	/	/
CCOC(=O)CSc1nc2cc3c(cc2c(=O)n1CCCC(=O)NCCc1ccc(OC)c(OC)c1)OCO3	/	.	13µM	?	/	/
COc1ccc(CCCNC(=O)C2Cc3c(-c4ccc5c(c4)OCO5)ccnc3O2)cc1 (centres undefined)	/	/	?	?	/	.
Cc1cc(C(=O)CN2C(=O)C(=O)N(C3CCCC3)C2=O)c(C)n1CCc1ccccc1	.	?	?	?	.	.
O=C(CCCCCn1c(=O)c2sccc2n(CC(=O)Nc2cc(C(F)(F)F)ccc2Cl)c1=O)NCc1ccccc1Cl	/	/	.	.	/	/
Cc1cccc(N(C)C(=O)CSc2nc3ncccc3o2)c1	/	/	?	.	/	/
Cn1c(SCC(=O)Nc2ccc3c(c2)OCCO3)nnc1-c1ccncc1	.	.	.	.	.	.
CCOC(=O)C1CN(S(=O)(=O)c2cc(OC)ccc2OC)C1	.	.	.	.	.	.
Cc1ccc([C@H]2C[C@H](O)[C@@H](n3cc(C4CC4)nn3)CN2C(=O)C2CCCCC2)cc1	/	/	.	.	/	.
CCC1CN(C(=O)N2CCC(C(=O)N3CCN(c4ccc(F)cc4)CC3)CC2)c2ccccc2O1 (centres undefined)	/	/	21µM	13µM	/	/
COc1cc2[nH]c(C(=O)NN)c(N)c2cc1OC	/	.	/	/	/	/
CCN(CCNC(=O)Nc1ccc(Cl)cc1)c1ccccc1	?	.	?	?	18.4µM	.
SMILES	SW480 rereplic	BCR signal inh	DT40 TDP1 no CPT	DT40 TDP1 CPT	MCF10A rereplic	IL1B secr inh
CCCCN(C)C(=O)CSc1nc2ccccc2nc1Cc1ccc(C)cc1	/	/	16µM	?	/	/
CCCCN(CCCC)CCCNC(=O)C1CC(c2ccc(C(F)(F)F)cc2)=NO1 (centres undefined)	.	.	?	?	.	?
CCc1sc(C(=O)NNC(=O)CNC(=O)c2ccccc2F)cc1C	.	.	.	.	.	.
CCC1CSC(Nc2ccc(C(=O)/C=C/c3cccc(C)c3)cc2)=N1 (centres undefined)	?	.	15µM	16µM	16µM	-87
O=C(COC(=O)c1ccc2[nH]c3c(c2c1)CCCC3)NC1CCS(=O)(=O)C1 (centres undefined)	.	.	?	?	.	.
C#CCn1c(C2CC(=O)N(c3ccc(OC)cc3)C2)nc2ccccc21 (centres undefined)	/	/	.	.	/	/
CCOc1ccc(C(c2c(NC(=O)c3ccco3)sc(C)c2C)N2CCOCC2)cc1 (centres undefined)	.	.	?	23µM	21µM	?
Cc1nn(C(C)(C)C)c(NC(=O)c2ccccc2)c1C#N	.	?	?	.	.	.
CCCCN=c1scc(-c2ccc3c(c2)NC(=O)CO3)n1N=C1CCCC1	.	.	23.1µM	13µM	?	?
COc1ccc(CC(=O)Nc2nc3ccc(F)cc3s2)cc1S(=O)(=O)N1CCOCC1	.[9.22 µM]	?	?	?	.	-59.1
CCCC(=O)N1CCN(c2ccc(NC(=O)c3ccc(OCC)c([N+](=O)[O-])c3)cc2)CC1	.	.	.	.	.	.
